NS1 function inh – influenza NS1 inhibition; Potency, µM (doses to about 46.1 µM); hit rate 0.4% among 270,000; also: actives are rising curves; nearly all actives have a fitted effect of over 50% in size
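In this qHTS, NS1 from influenza A is expressed in budding yeast, where it slows growth. Cells are switched from glucose to 2% galactose medium (pH 6.0, -URA), treated with compound, and growth recovery is read at OD600.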
Shiga toxin inh – inhibitors of Shiga toxin in Vero cells; Vero cells, Shiga toxin protein synthesis inhibition reporter; inhibition, % at 38.7 µM; hit rate 9.2% among 290,000; AID 2315; in the data active = inhibition mostly above about 28%, no sharp cut-off; inactive = mostly below about 43%
CHX counter – counter-screen hit for Shiga toxin inhibitors, cycloheximide | cell reporter, cycloheximide protein synthesis inhibition counterscreen | max response, % | hit rate 12% among 300,000; in the data active = max response mostly above about 13%, no sharp cut-off; inactive = mostly below about 14%; also: read at 38.3 µM for the half of the compounds with a filed dose
Pf growth 48h – P. falciparum growth inhibition at 48 hours (one generation); P. falciparum luciferase growth in erythrocytes, 48 h; Potency, µM (top dose mostly 28.7 µM), actives largely listed as inhibitors; hit rate 5.9% among 310,000; active = well fitted inhibition curve with a large enough effect; inconclusive = small, poorly fitted or top-dose-only effect, or another doubt; inactive = no such curve, though single readings can be large or run the other way
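Luciferase-expressing parasites in RBCs, 2% Hct / 0.1% parasitemia final; RPMI 1640 + 0.5% Albumax; 37 C, 5% CO2, one generation; luminescence read-out, lower signal = inhibition.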
Pf growth 96h – P. falciparum growth inhibition at 96 hours; Potency, µM (series often up to 28.7 µM), hits mostly inhibitors; hit rate 6.9% among 320,000; P. falciparum luciferase reporter growth, 96 h; active = well fitted inhibition curve with a large enough effect; inconclusive = small, poorly fitted or top-dose-only effect, or another doubt; inactive = no such curve, though single readings can be large or run the other way
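96 h incubation, 37 C, 5% CO2, of luciferase-reporter P. falciparum-infected RBCs (2% hematocrit, 0.05% parasitemia final) with test compounds; endpoint luminescence.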
SARS PLP yeast – SARS-CoV PLP inhibition in yeast; S. cerevisiae expressing SARS-CoV PLpro, growth rescue; Potency, µM (top dose mostly 32.9 µM), most hits filed as activators; hit rate 0.19% among 330,000; AID 485353; also: nearly all actives have a fitted effect of over 55% in size
Large screens that a line does not name were inactive. The list is not random: actives were taken first. Their share in the collection is about 21%. Unless noted, calls follow the shape of the full dose curve.

CC(=O)c1ccc(N2CCN(S(=O)(=O)c3cccc(S(=O)(=O)N4CCOCC4)c3)CC2)cc1	Pf growth 96h inconclusive (no result: Pf growth 48h)
O=C(C1CCCN(S(=O)(=O)c2ccccc2)C1)N1CCCCC1 (configuration not stated)	Pf growth 96h inconclusive
O=C(Nc1cc(Cl)ccc1-n1cncn1)c1cccs1	none (no result: NS1 function inh, Shiga toxin inh, CHX counter)
CN(C)S(=O)(=O)c1cccc(NC(=S)NCCc2ccccn2)c1	none (no result: NS1 function inh)
O=c1c2cnn(-c3ccccc3Cl)c2ncn1Cc1cccnc1	Pf growth 48h inconclusive, Pf growth 96h 13µM
Cc1ccc(S(=O)(=O)N2CCN(C(=S)NCC3CCCO3)CC2)cc1 (configuration not stated)	Pf growth 48h 3.7µM, Pf growth 96h 3.3µM (no result: NS1 function inh, Shiga toxin inh, CHX counter)
Cc1ccccc1OCCn1c(C)nc2ccccc21	Pf growth 48h inconclusive (no result: Shiga toxin inh)
CCOC(=O)C(O)(CCC(O)(C(=O)OCC)C(=O)OCC)C(=O)OCC	none (no result: Pf growth 48h)
COc1ccc2cc(C#N)c(SCC(=O)N3CCCC3)nc2c1	NS1 function inh inconclusive
COc1cc(OC)cc(C(=O)Nc2cc(C)on2)c1	none
CCCCOc1ccc(C(=O)NCC2(c3ccccc3)CCOCC2)cc1	Pf growth 48h inconclusive, Pf growth 96h 10µM
CCNc1nc(NCC)nc(C(=O)OCCO)n1	none (no result: Pf growth 48h)
Cc1ccc(OCC(=O)Nc2ccccc2N2CCCC2)c(C)c1	Pf growth 48h 12µM
COc1cc(C(=O)Nc2ccc3c(c2)OCO3)c([N+](=O)[O-])cc1OC	none
CC1CCN(c2ccc(-c3ccc(NC(=O)C(F)(F)F)cc3)nn2)CC1	Shiga toxin inh 40.9, CHX counter 36.2
CC(C)N1CCN(Cc2ccc(Sc3nncn3C)o2)CC1CCO (configuration not stated)	none
Cc1ccc(C(=O)NC2CCCCC2)cc1	CHX counter 31
O=C(c1ccc(F)cc1)n1c(NCc2ccccc2)n[nH]c1=S	none
COc1ccc(/C=N/NC(=O)c2ccc(Br)o2)cc1Cn1cc([N+](=O)[O-])cn1	Shiga toxin inh 77, CHX counter 39
COc1ccc(C)cc1NC(=O)Nc1ccc2c(c1)CCC2	CHX counter 24
COc1cc(SC)ccc1C(=O)OCC(=O)NC1CCCCC1	CHX counter 60 (no result: NS1 function inh)
CCOC(=O)c1c(NC(=O)C2COc3ccccc3O2)sc(C)c1C (configuration not stated)	Pf growth 48h 5.9µM
Cc1ccc2nc(-c3ccc(SCC(=O)Nc4nc(C)cs4)nc3)[nH]c2c1	CHX counter 32
Cc1ccc(S(=O)(=O)N2C[C@@H]3CCCC[C@@H]3[C@@H](C)[C@H]2c2cn(Cc3ccccc3)c3ncccc23)cc1	none (no result: NS1 function inh, Shiga toxin inh, CHX counter, Pf growth 48h, Pf growth 96h)
CCCCOc1ccc(OC(=O)c2cccnc2)cc1	Pf growth 48h inconclusive
C=CCNC(=O)/C(C#N)=C\c1cc(Cl)c(O)c(OCC)c1	Pf growth 96h inconclusive
O=C(/C=C/c1ccc(Cl)c([N+](=O)[O-])c1)Nc1ccc(NC(=O)c2ccco2)cc1	none
CCN(CC)CCCNC(=O)CSc1nc(-c2ccc(F)cc2)cc(C(F)(F)F)n1	none
CC(=O)N1CCC(=NNc2nc3ccccc3[nH]2)CC1	Shiga toxin inh 35.5, CHX counter 30.6, Pf growth 48h inconclusive, Pf growth 96h inconclusive (no result: NS1 function inh)
CCOC(=O)CSc1nc2ccsc2c(=O)n1C1CCN(C(=O)OCC)CC1	Pf growth 48h inconclusive, Pf growth 96h inconclusive
CCOC(=O)C1(Cc2ccccc2C)CCCN(C(=O)CN2CCCCC2=O)C1 (configuration not stated)	Pf growth 48h inconclusive
Cc1ccc(C2=NN=C(NC(=O)CSc3nnc4c5ccccc5n(C)c4n3)SC2)cc1	Pf growth 48h 3.3µM
COc1cc2nc(N(CCN(C)C)C(=O)c3ccc(S(=O)(=O)N(C)CC4CCCO4)cc3)sc2cc1OC (configuration not stated)	Pf growth 96h inconclusive
Cc1ccccc1C(=O)Nc1ccc(N2CCOCC2)nc1	Shiga toxin inh 58.2, CHX counter 29.8
Cc1ccc2c(c1)C(c1ccccc1)CC(=O)O2 (configuration not stated)	none
COc1ccc(N2CCOCC2)c(NC(=O)COc2cccc(C)c2C)c1	none
CCOC(=O)c1ccc(NC(=O)CCc2nc(-c3ccccc3)no2)cc1	Pf growth 96h 13µM
CN(C)CCNC(=O)COc1cccc(Cl)c1	Pf growth 96h inconclusive
CC(=O)OCC(=O)[C@@]1(O)CC[C@H]2[C@@H]3CCC4=CC(=O)CC[C@]4(C)[C@H]3[C@@H](O)C[C@@]21C	Pf growth 48h inconclusive
O=C(Nc1ccccc1C(=O)O)c1ccc(CN2C(=O)c3ccccc3C2=O)cc1	none
COc1cccc2c(=O)n(CC(=O)Nc3ccccc3)ccc12	none
N#Cc1ccc(/C=C(\C(=O)C(=O)O)c2ccc3ccccc3n2)cc1	Shiga toxin inh 74, CHX counter 57
Cc1c(C(=O)O)oc2c1/C(=N\O)CC(C)(C)C2	none
CCCCn1c(SCC(=O)N2CCOCC2)nnc1-c1cccs1	SARS PLP yeast inconclusive
CC(C)c1ccc(NC(=S)N2CCN(Cc3ccccc3)CC2)cc1	CHX counter 12 (no result: NS1 function inh)
COc1ccc(-c2cc(CNC(=O)CN(C)Cc3ccccc3)on2)cc1	none
O=C(Nc1cccc(NC(=O)c2ccccc2F)c1)c1ccccc1	none
O=C(Nc1nnc(-c2cccnc2)o1)c1cccc(Cl)c1	Pf growth 48h inconclusive, Pf growth 96h inconclusive (no result: NS1 function inh)
Cc1ccc(/C=N/OC(=O)c2nn(C)cc2Cl)cc1	Shiga toxin inh 89, CHX counter 55 (no result: NS1 function inh)
CC(C)CC(N=Cc1c(O)c2ccccc2oc1=O)C(=O)O (configuration not stated)	none (no result: NS1 function inh)
O=C(c1ccc(Br)cc1)N1CCCC(c2nc(-c3cccs3)no2)C1 (configuration not stated)	Pf growth 96h inconclusive
O=C(CNC(=O)c1cccs1)c1ccc(F)cc1	CHX counter 25
CC(=O)n1cc([C@@H]2C=C(C(=O)N3CCOCC3)O[C@H](OCc3ccc(CO)cc3)C2)c2ccccc21	Pf growth 48h inconclusive, Pf growth 96h inconclusive
COc1ccc(NC(=O)c2cc(C)no2)cc1OC	Pf growth 96h inconclusive
Cc1nc2ccc(NC(=S)N3CCOCC3)cc2nc1C	none
Nc1nc(CSc2nc3ccccc3s2)nc(N2CCOCC2)n1	CHX counter 15
Cc1ccc(O)c(NC(=O)c2cc(-c3ccccc3)on2)c1	CHX counter 66, Pf growth 48h inconclusive, SARS PLP yeast inconclusive (no result: Shiga toxin inh)
NC(=O)c1ccc(NC(=O)CN2CCN(Cc3ccccc3)CC2)cc1	none
